# High-throughput results (PubChem BioAssay)
# Only some compounds are listed: those with a hit (about 2.2% of all), similar ones and a draw of the others.
# Rce1 inh: yeast Rce1p protease inhibitors, primary screen, biochemical, fluorescence, cell-free homogeneous. CAAX prenyl protease 2 (Saccharomyces cerevisiae (strain ATCC 204508 / S288c)), Q03530. yeast membranes, quenched prenylated peptide cleavage fluorescence. calls only. 0.27% of 290,000 active. AID 2563, 2010;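 active = fall in fluorescence gain of 50% or more versus controls, with final raw signal at or below 3038400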;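 also: plate controls were neutral control wells for no effect and wells lacking membranes for full effect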
# Target sequence (Q03530 whole entry, looked up): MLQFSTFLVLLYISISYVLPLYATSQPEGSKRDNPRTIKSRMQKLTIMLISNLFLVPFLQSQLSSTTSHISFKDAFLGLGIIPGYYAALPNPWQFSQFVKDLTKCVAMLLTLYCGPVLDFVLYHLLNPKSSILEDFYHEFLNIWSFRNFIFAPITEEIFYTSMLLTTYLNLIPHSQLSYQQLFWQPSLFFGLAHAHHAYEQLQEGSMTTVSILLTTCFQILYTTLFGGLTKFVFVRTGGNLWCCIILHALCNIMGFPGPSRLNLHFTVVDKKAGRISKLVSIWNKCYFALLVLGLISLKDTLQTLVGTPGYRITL
# PfM18AAP inh: PfM18AAP inhibitors, malaria aminopeptidase, primary screen, biochemical, QFRET, recombinant enzyme | M18 aspartyl aminopeptidase (Plasmodium falciparum 3D7) | H-Glu-NHMec fluorogenic cleavage | inhibition, % at 7.35 µM | 1.2% of 290,000 active;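 active = inhibition above the campaign mean inhibition over all tested compounds plus 3 SD, cut at about 28% in these data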;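 also: 0% = plate median of test compound wells and 100% = 2 mM ZnCl2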
# GC-A act: GC-A stimulated cGMP production enhancers – HEK293 GC-A cells, cGMP TR-FRET, EC30 ANP, primary screen. 0.14% of 370,000 active. 0% at EC30 ANP, 100% saturating ANP. Atrial natriuretic peptide receptor 1 (Homo sapiens), P16066. activation, % at 10 µM; in the data active = activation above about 40%
# PLC-gamma1 inh: PLC-gamma1 enzyme inhibitors, primary screen, biochemical, fluorescence, purified enzyme; 1-phosphatidylinositol 4,5-bisphosphate phosphodiesterase gamma-1 (Homo sapiens), P19174; 0.84% of 370,000 active; fluorogenic substrate; inhibition, % at 12.2 µM; in the data active = inhibition above about 9.5%
# NPR2 activator: human GC-B receptor activators, primary screen, HEK293 GC-B cells, cGMP TR-FRET, EC30 CNP. 0.11% of 370,000 active. 0% at EC30 CNP, 100% saturating CNP. Atrial natriuretic peptide receptor 2 (Homo sapiens), P20594. activation, % at 10 µM. AID 1920062, 2024;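 active = activation at 10 µM reaching about 35% in either raw or pattern-adjusted values, limit read from the data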
# PLC-beta3 inh: human PLC-beta3 inhibitors, primary screen, biochemical, fluorescence; inhibition, % at 12.2 µM; 0.18% of 370,000 active; 1-phosphatidylinositol 4,5-bisphosphate phosphodiesterase beta-3 (Homo sapiens), Q01970; AID 720704, 2013; Purified PLC-beta3, fluorogenic substrate;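 also: 0% = median of compound wells on plate and 100% = full blocker control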
# PLCg1 ctr: PLC-gamma1 enzyme inhibitors, counter-screen for PLC-beta3 inhibitor project, biochemical, fluorescence; shares compounds with PLC-gamma1 inh; inhibition, % at 12.3 µM; AID 743258, 2014; purified PLC-gamma1, fluorogenic substrate; 3.1% of 3,300 active; in the data active = inhibition above about 9.5%
# PLCb3 confirm: PLC-beta3 inhibitor confirmation, biochemical, fluorescence, purified enzyme; fluorogenic substrate fluorescence; 1% of 3,300 active; AID 743261, 2014; shares compounds with PLC-gamma1 inh; inhibition, % at 12.3 µM
# * hit, by the source's call; i = inactive; . = not tested or not shown. Rule as the data show it, unless noted: active = inhibition above about 11%; inactive = the rest.
SMILES,Rce1 inh,PfM18AAP inh,GC-A act,PLC-gamma1 inh,NPR2 activator,PLC-beta3 inh,PLCg1 ctr,PLCb3 confirm
COC(=O)[C@]12CCCCC=C1N(Cc1ccc(OC)cc1)C(=O)[C@@H]2CC(=O)N1CCN(C(=O)C2CC2)CC1,.,.,-3,12*,1,9,-4,-1
Cc1ccc(-n2c(SCC(=O)Nc3ccc(OCc4ccccc4)cc3)nnc2-c2ccccc2)cc1,.,.,-1,0,0,0,.,.
O=C(CSc1nnc(-c2cccnc2)n1-c1ccc(Cl)cc1)Nc1ccc(S(=O)(=O)Nc2nccs2)cc1,.,.,0,-4,1,-2,.,.
COc1cccc(NC(=O)Nc2nc3ncccn3c2-c2ccc(C(F)(F)F)cc2)c1,.,.,0,i,2,i,.,.
CCOc1ccc(-n2c(SCC(=O)Nc3ccc4c(c3)c3ccccc3n4CC)nnc2-c2cccnc2)cc1,.,.,-2,-5,4,-8,.,.
O=C1CC(N2CCN(c3ccccc3)CC2)C(=O)N1Cc1ccc(Cl)cc1 (stereo not drawn),i,-10,-2,10*,-4,0,-7,-3
CCOc1ccc(OCC(=O)N2CCOCC2)cc1,i,2,1,-3,-1,0,.,.
COc1ccc(S(=O)(=O)NCC(c2ccco2)N2CCc3ccccc32)cc1 (stereo not drawn),i,.,-13,11*,-7,3,-3,0
COc1cc(N2C[C@@]3(O)CC[C@@H](O)[C@@H](OC)[C@@H]3[C@@](C)(O)[C@@H]2CC=C(C)C)cc(OC)c1OC,.,.,-3,-3,2,-2,.,.
O=C(O)CCCN1C(=O)C2C3CCC(C3)C2C1=O (stereo not drawn),.,.,0,12*,7,7,-3,1
COc1ccc(C2c3c(-c4ccccc4)n[nH]c3C(=O)N2c2ccc(C(=O)O)cc2)cc1 (stereo not drawn),i,5,-7,11*,-3,6,-4,-5
Cc1n[nH]c(C)c1S(=O)(=O)NC(C)Cc1ccccn1 (stereo not drawn),.,.,2,4,8,1,.,.
COC(=O)c1ccc(NC(=O)CN(C)S(=O)(=O)c2ccc(OC)c(C)c2)cc1,i,-4,0,9.6*,3,-1,-10,-4
CNC(=S)N(Cc1ccc(OC)cc1)C1CC(=O)N(c2ccc(Cl)cc2)C1=O (stereo not drawn),i,-5,-5,9.6*,-3,3,8,8
O=C(NCCc1ccccc1)c1c[nH]c2ccccc2c1=O,.,.,0,9,0,11*,-3,-2
Cc1ccc(S(=O)(=O)Cc2nc3ccccc3c(=O)[nH]2)cc1,i,1,-7,-2,-6,19*,-16,9
CCOC(=O)N1CCC(NC(=O)CCN2C(=O)C3C4C=CC(C4)C3C2=O)CC1 (stereo not drawn),.,1,3,10*,4,5,8,2
CCn1c(SCC(=O)c2ccccc2)nc2c(c1=O)SC(C)C2 (stereo not drawn),i,-3,-5,11*,-1,2,-4,0
O=C(Cc1ccc(Cl)cc1)NC1CCCN(Cc2ccccc2F)C1 (stereo not drawn),i,6,-7,12*,3,-2,-3,2
COc1ccc(C(=O)Nc2nnc(C)s2)cc1S(=O)(=O)N1CCOCC1,.,.,-4,12*,-5,-8,-8,-3
O=C(Nc1ccc(F)cc1)OCc1cn(Cc2cccc(F)c2)nn1,.,.,2,-2,-5,-2,.,.
COC(=O)c1cc(-c2ccc(C)cc2)c(=O)n2c1CCC2,.,.,2,-8,2,-11,.,.
CCOC(=O)[C@]12CCCC=C1N(CCCOC)C(=O)[C@@H]2CC(=O)NCc1ccc(C)o1,.,.,3,10*,2,3,6,0
C[C@@H]1COc2cc(Br)ccc2S(=O)(=O)N1Cc1cn(Cc2ccccc2)nn1,.,.,-4,3,-1,2,.,.
O=C(CCCn1c(SCC(=O)NC2CCCCC2)nc2ccccc2c1=O)NCC1CCCO1 (stereo not drawn),i,4,3,0,1,-1,.,.
SMILES,Rce1 inh,PfM18AAP inh,GC-A act,PLC-gamma1 inh,NPR2 activator,PLC-beta3 inh,PLCg1 ctr,PLCb3 confirm
CCCCCN1CCCCC(NC(=O)c2ccccc2C)C1=O (stereo not drawn),.,.,0,-1,-4,-2,.,.
Cc1c(CCOC(=O)CC23CC4CC(CC(C)(C4)C2)C3)sc[n+]1CC(=O)c1ccccc1,i,-1,-6,7,-2,1,.,.
CC(=O)N1CCN(C(=O)Cn2c(=O)oc3ccccc32)CC1,i,-4,-2,-1,5,3,.,.
Cc1onc(-c2ccccc2)c1CNS(=O)(=O)c1ccccc1,i,-1,1,2,1,-4,.,.
O=S(=O)(O)c1cc(O)ccc1O,.,.,2,1,1,-5,.,.
O=C(Nc1ccc(F)cc1)Nc1nnc(COc2ccccc2F)s1,i,-8,8,11*,3,6,-5,-4
COc1cc(C(=O)NCCN2C(=O)S/C(=C\c3cccs3)C2=O)cc(OC)c1OC,i,-3,-9,10*,-5,1,1,2
O=C(Cc1ccccc1)N/N=C/C=C/c1ccccc1[N+](=O)[O-],i,7,-8,4,-7,-3,.,.
c1ccc2c(c1)nc1n2C2(N3CCOCC3)CCCC2C1N1CCOCC1 (stereo not drawn),.,.,8,-2,3,-4,.,.
